In PubChem BioAssay AID1159580 (chemical genetic matrix, 2015):
Out of some 5,500 compounds screened, about 2,000 (36%) were called active. Inconclusive results (about 18%) are left out. Rule as the data show it: active = normalized growth mostly below about 0.91 (no sharp cut-off); inconclusive = no clear call, values can overlap the other calls; inactive = mostly above about 0.92. Some of the results follow.

Assay: chemical genetic growth profiling, strain panel (AID 1159580);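 also: tested at 20 µM; growth read once vehicle control cultures reached saturation at 30 °C; 1 = growth at the plate median or of vehicle wells; lower values mean less growth of the strain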
Settings: growth OD

Measured: normalized growth

Clc1ccc(C(c2ccc(Cl)cc2)C(Cl)(Cl)Cl)cc1
inactive: S. cerevisiae deletion strains, locus YJR043C, strain POL32, stronger effect = lower value 0.996 | S. cerevisiae deletion strains, locus YJR075W, strain HOC1, stronger effect = lower value 1.01 | S. cerevisiae deletion strains, locus YKL009W, strain mrt4, stronger effect = lower value 0.992 | S. cerevisiae deletion strains, locus YKL068W, stronger effect = lower value 1.02 | S. cerevisiae deletion strains, locus YKL085W, strain MDH1 (second series), stronger effect = lower value 1.01 | S. cerevisiae deletion strains, locus YKL085W, strain MDH1, stronger effect = lower value 1.01 | S. cerevisiae deletion strains, locus YKL160W, strain elf1, stronger effect = lower value 1.01 | S. cerevisiae deletion strains, locus YKL190W, strain CNB1, stronger effect = lower value 0.996 | S. cerevisiae deletion strains, locus YKR001C, strain vps1, stronger effect = lower value 0.997 | S. cerevisiae deletion strains, locus YKR026C, strain gcn3, stronger effect = lower value 1.01 | S. cerevisiae deletion strains, locus YKR091W, strain srl3, stronger effect = lower value 1 | S. cerevisiae deletion strains, locus YLL001W, strain dnm1, stronger effect = lower value 1.02 | S. cerevisiae deletion strains, locus YLL026W, stronger effect = lower value 1.01 | S. cerevisiae deletion strains, locus YLL041C, strain sdh2, stronger effect = lower value 1.01 | S. cerevisiae deletion strains, locus YLR027C, strain aat2, stronger effect = lower value 1.01 | S. cerevisiae deletion strains, locus YLR039C, strain RIC1, stronger effect = lower value 1.05 | S. cerevisiae deletion strains, locus YLR058C, strain SHM2, stronger effect = lower value 1.02 | S. cerevisiae deletion strains, locus YLR102C, strain apc9, stronger effect = lower value 0.992 | S. cerevisiae deletion strains, locus YLR221C, strain rsa3, stronger effect = lower value 1.01 | S. cerevisiae deletion strains, locus YLR258W, strain gsy2, stronger effect = lower value 1.01 | S. cerevisiae deletion strains, locus YLR262C, strain YPT6 (second series), stronger effect = lower value 0.985 | S. cerevisiae deletion strains, locus YLR262C, strain YPT6, stronger effect = lower value 0.999 | S. cerevisiae deletion strains, locus YLR268W, strain sec22, stronger effect = lower value 1 | S. cerevisiae deletion strains, locus YLR320W, strain mms22, stronger effect = lower value 0.99 | S. cerevisiae deletion strains, locus YLR330W, strain CHS5, stronger effect = lower value 1.02 | S. cerevisiae deletion strains, locus YLR342W, strain FKS1 (second series), stronger effect = lower value 1.04 | S. cerevisiae deletion strains, locus YLR342W, strain FKS1, stronger effect = lower value 1.01 | S. cerevisiae deletion strains, locus YLR357W, strain rsc2, stronger effect = lower value 1.03 | S. cerevisiae deletion strains, locus YLR370C, strain arc18, stronger effect = lower value 1.01 | S. cerevisiae deletion strains, locus YLR371W, strain rom2, stronger effect = lower value 0.995 | S. cerevisiae deletion strains, locus YLR384C, strain iki3, stronger effect = lower value 1 | S. cerevisiae deletion strains, locus YLR418C, strain cdc73, stronger effect = lower value 0.984 | S. cerevisiae deletion strains, locus YML016C, strain PPZ1, stronger effect = lower value 1.03 | S. cerevisiae deletion strains, locus YML032C, strain rad52, stronger effect = lower value 0.992 | S. cerevisiae deletion strains, locus YML120C, strain ndi1, stronger effect = lower value 0.997 | S. cerevisiae deletion strains, locus YML124C, strain tub3, stronger effect = lower value 1 | S. cerevisiae deletion strains, locus YMR058W, strain fet3, stronger effect = lower value 1.01 | S. cerevisiae deletion strains, locus YMR078C, strain ctf18, stronger effect = lower value 0.991 | S. cerevisiae deletion strains, locus YMR125W, strain sto1, stronger effect = lower value 1.01 | S. cerevisiae deletion strains, locus YMR129W, stronger effect = lower value 1.01 | S. cerevisiae deletion strains, locus YMR205C, strain PFK2, stronger effect = lower value 0.977 | S. cerevisiae deletion strains, locus YMR223W, strain ubp8, stronger effect = lower value 0.991 | S. cerevisiae deletion strains, locus YMR231W, strain pep5, stronger effect = lower value 1.01 | S. cerevisiae deletion strains, locus YMR263W, strain SAP30, stronger effect = lower value 1.02 | S. cerevisiae deletion strains, locus YMR307W, strain GAS1, stronger effect = lower value 0.918 | S. cerevisiae deletion strains, locus YNL067W, strain RPL9B, stronger effect = lower value 1.01 | S. cerevisiae deletion strains, locus YNL071W, strain lat1, stronger effect = lower value 1.02 | S. cerevisiae deletion strains, locus YNL128W, strain TEP1, stronger effect = lower value 1.02 | S. cerevisiae deletion strains, locus YNL153C, strain GIM3, stronger effect = lower value 1.02 | S. cerevisiae deletion strains, locus YNL209W, strain ssb2, stronger effect = lower value 1 | S. cerevisiae deletion strains, locus YNL233W, strain BNI4, stronger effect = lower value 1.01 | S. cerevisiae deletion strains, locus YNL248C, strain rpa49, stronger effect = lower value 1 | S. cerevisiae deletion strains, locus YNL250W, strain rad50, stronger effect = lower value 1 | S. cerevisiae deletion strains, locus YNL271C, strain bni1, stronger effect = lower value 0.997 | S. cerevisiae deletion strains, locus YNL298W, strain CLA4, stronger effect = lower value 1.02 | S. cerevisiae deletion strains, locus YNL307C, strain MCK1, stronger effect = lower value 0.963 | S. cerevisiae deletion strains, locus YNL322C, strain KRE1 (second series), stronger effect = lower value 1.01 | S. cerevisiae deletion strains, locus YNL322C, strain KRE1, stronger effect = lower value 1.02 | S. cerevisiae deletion strains, locus YNR049C, strain mso1, stronger effect = lower value 1.01 | S. cerevisiae deletion strains, locus YNR052C, strain pop2, stronger effect = lower value 0.991 | S. cerevisiae deletion strains, locus YOL006C, strain TOP1, stronger effect = lower value 1.02 | S. cerevisiae deletion strains, locus YOL012C, strain htz1 1.14 | S. cerevisiae deletion strains, locus YOL147C, strain pex11, stronger effect = lower value 1 | S. cerevisiae deletion strains, locus YOR001W, strain rrp6, stronger effect = lower value 1.01 | S. cerevisiae deletion strains, locus YOR061W, strain CKA2, stronger effect = lower value 1.01 | S. cerevisiae deletion strains, locus YOR069W, strain VPS5, stronger effect = lower value 1.01 | S. cerevisiae deletion strains, locus YOR070C, strain gyp1, stronger effect = lower value 1.01 | S. cerevisiae deletion strains, locus YOR080W, strain dia2, stronger effect = lower value 1.01 | S. cerevisiae deletion strains, locus YOR083W, strain WHI5, stronger effect = lower value 1.01 | S. cerevisiae deletion strains, locus YOR106W, strain vam3, stronger effect = lower value 0.988 | S. cerevisiae deletion strains, locus YOR136W, strain idh2, stronger effect = lower value 0.99 | S. cerevisiae deletion strains, locus YOR144C, strain elg1, stronger effect = lower value 1 | S. cerevisiae deletion strains, locus YOR184W, strain ser1, stronger effect = lower value 0.982 | S. cerevisiae deletion strains, locus YOR265W, strain rbl2, stronger effect = lower value 1.01 | S. cerevisiae deletion strains, locus YOR270C, strain vph1, stronger effect = lower value 1.01 | S. cerevisiae deletion strains, locus YOR290C, strain snf2, stronger effect = lower value 1 | S. cerevisiae deletion strains, locus YOR316C, strain cot1, stronger effect = lower value 1.01 | S. cerevisiae deletion strains, locus YPL051W, strain arl3, stronger effect = lower value 1 | S. cerevisiae deletion strains, locus YPL055C, strain LGE1, stronger effect = lower value 0.989 | S. cerevisiae deletion strains, locus YPL078C, strain atp4, stronger effect = lower value 1.01 | S. cerevisiae deletion strains, locus YPL106C, strain sse1, stronger effect = lower value 1.03 | S. cerevisiae deletion strains, locus YPL240C, strain hsp82, stronger effect = lower value 0.999 | S. cerevisiae deletion strains, locus YPL241C, strain CIN2, stronger effect = lower value 1.02 | S. cerevisiae deletion strains, locus YPR119W, strain clb2, stronger effect = lower value 0.998 | S. cerevisiae deletion strains, locus YPR141C, strain kar3, stronger effect = lower value 1.01 | S. cerevisiae deletion strains, locus YPR163C, strain tif3, stronger effect = lower value 0.998 | S. cerevisiae deletion strains, locus YPR167C, strain met16, stronger effect = lower value 0.997 | S. cerevisiae deletion strains, strain wtn01, stronger effect = lower value 0.997 | S. cerevisiae strains, strain wild type, stronger effect = lower value 1.01
